Source: ChEMBL document CHEMBL3988442, “University of Dundee, Small-Polar-MMV Screening Library” (2021)
Among all 65,000 compounds or so, about 65 (0.1%) showed an effect of 50% or more. The sample holds strong results, similar compounds and a random draw of the others, so the mix is not that of the screen.

Target: Tryptophan--tRNA ligase (Mycobacterium tuberculosis (strain ATCC 25618 / H37Rv)) (UniProt P9WFT3)
Experiment: Biochemical assay for Mt-TrpRS
Type: functional
Parameters: scale not given: direction of the effect not stated beside the values
Conditions: 10 µM

Tryptophan--tRNA ligase (Mycobacterium tuberculosis (strain ATCC 25618 / H37Rv)), sequence (P9WFT3 whole entry): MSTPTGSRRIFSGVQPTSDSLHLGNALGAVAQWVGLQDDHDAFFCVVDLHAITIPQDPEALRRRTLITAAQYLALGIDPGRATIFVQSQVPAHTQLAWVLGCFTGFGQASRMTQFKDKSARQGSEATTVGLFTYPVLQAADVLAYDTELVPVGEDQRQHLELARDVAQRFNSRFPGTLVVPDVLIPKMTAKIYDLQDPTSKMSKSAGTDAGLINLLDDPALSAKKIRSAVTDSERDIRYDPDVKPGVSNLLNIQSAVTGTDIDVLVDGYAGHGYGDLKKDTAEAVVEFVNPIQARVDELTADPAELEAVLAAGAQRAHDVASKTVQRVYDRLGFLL

| Structure (SMILES) | Percent Effect [%] |
| --- | --- |
| COCC(=O)N1C[C@@H](c2cccc(F)c2)[C@H]2[C@H]1CCCCCN2C(C)=O | 9.95 |
| Fc1ccccc1CO[C@@H]1C[C@H]2CN(c3ncccn3)CCN2C1 | -4.64 |
| CC(=O)N1CC2(CCN(Cc3ccc(Cl)cc3)CC2)Cc2ccccc21 | -5.45 |
| CC(=O)N1CCC(C(=O)N2CCC2c2nc(-c3ccc(C)s3)no2)CC1 (stereo not given) | 56.7 |
| Cc1c[nH]c(CN2CC[C@@]3(O)CCN(C(=O)C4CCC4)C[C@H]3C2)n1 | 1.37 |
| Cc1cc(NC(=O)CN2CCc3cncnc3C2)on1 | 2.85 |
| CCc1nnc(CN2CCCCC2Cn2cncn2)o1 (stereo not given) | 75.1 |
| O=C(NC1CC(F)(F)C1)[C@]12COC[C@H]1CN(Cc1cccnc1)C2 | -2.86 |
| Cc1nn(C)c(N(C)C)c1CNCCNS(C)(=O)=O | -3.19 |
| COc1c(CNC2CCN(c3ncccn3)CC2)c(C(C)C)nn1C | 1.66 |
| CCn1cnnc1C1CCN(C(=O)c2cc3c(s2)CCCC3)CC1 | -7.73 |
| Cc1oncc1C(=O)N1C[C@H]2CCCC(N(C)Cc3cccs3)[C@H]2C1 (stereo not given in full) | 0.971 |
| CC(C)N1[C@@H](C(=O)NCCN(C)C)C[C@H]2CN(c3ncccn3)C[C@H]21 | 5.77 |
| CS(=O)(=O)N[C@H]1CN(C(=O)c2cscn2)[C@@H]2CCCO[C@H]12 | 1.91 |
| CC(C(=O)NCc1ccc(N2CCCCC2)nc1)S(C)(=O)=O (stereo not given) | -4.1 |
| Cc1nn(C)c(N(C)C)c1CNCCS(C)(=O)=O | 57.4 |
| O=C(COc1cccc(Br)c1)N1CCOCC1c1ncon1 (stereo not given) | -4.77 |
| COCC1CC2(CCN(C(=O)c3ccc(F)c(Cl)c3)CC2)CO1 (stereo not given) | 54.8 |

| Structure (SMILES) | Percent Effect [%] |
| --- | --- |
| COCCN1CCC(NCc2cc(F)ccc2F)C1 (stereo not given) | 12.2 |
| CCN1C[C@@H]2[C@@H](OC)CCN(C(=O)c3cc(C)nn3CC)[C@@H]2C1 | -1.95 |
| Cc1cc(NC(=O)CN2CCc3cncnc3C2)no1 | 69 |
| CN(C)c1ncccc1CNC(=O)N1CCCC1CN1CCCC1 (stereo not given) | 67.8 |
| O=C(COc1cccc(Cl)c1)N1CCOCC1c1ncon1 (stereo not given) | 60.2 |
| CCn1cc(S(=O)(=O)NC(=O)CCc2c[nH]c3ccccc23)cn1 | 57.5 |
| c1cncc(CN2CCO[C@H]3[C@H](OCCN4CCCC4)CC[C@@H]32)c1 | 2.57 |
| O=C1CC[C@H]2CN(Cc3ccc(Cl)s3)CC[C@H]2N1CCc1c[nH]cn1 | 0.411 |
| O=C(NC1CC1)N1CCC2(CC1)C(=O)NCCN2Cc1ccccc1 | -5.09 |
| Fc1ccc(-c2nc(CN3CCCCC3Cn3cncn3)co2)cc1 (stereo not given) | -4.8 |
| COCC1CC2(CCN(C(=O)c3cccc(C)c3)CC2)CO1 (stereo not given) | -6.95 |
| c1cncc(CN2CC[C@H]3O[C@@H](COCC4CCOCC4)CC[C@H]32)c1 | -0.469 |
| CC(C)(C)c1nc(CN2CCCC(Cn3cncn3)C2)cs1 (stereo not given) | 3.52 |
| CC(=O)Nc1ccc(CN2C[C@H]3CC[C@@H]2CN(c2ncccn2)C3)cc1 | 3.06 |
| CCc1nnc2n1CCN(Cc1csc(-c3ncccn3)n1)C2 | 1.94 |
| O=C(c1ccccc1)N1CC[C@H]2C[C@H](c3nccs3)O[C@@H]2C1 | 0.277 |
| O=C(O)CCC(=O)N1CCC(c2noc3cc(F)ccc23)CC1 | 1.33 |
